This note sets out measurements from article PMC7862700, “An all-to-all approach to the identification of sequence-specific readers for epigenetic DNA modifications on cytosine”.

What all share (assay): DAPPL (digital affinity profiling via proximity ligation, sequencing); 10 mM Tris-HCl pH 7.5, 50 mM NaCl, 1 mM DTT, 4% glycerol, room temperature, 30 min; GST-TFs on glutathione beads, 16-mer random dsDNA library, 0.1% formaldehyde crosslink after washing; high values mean tight binding
Details in all cases: protein: recombinant; tags: N-terminal GST; dsDNA, one strand shown

One assay addresses T1, ERF (Homo sapiens, UniProt P50548 1-548).
T1 sequence: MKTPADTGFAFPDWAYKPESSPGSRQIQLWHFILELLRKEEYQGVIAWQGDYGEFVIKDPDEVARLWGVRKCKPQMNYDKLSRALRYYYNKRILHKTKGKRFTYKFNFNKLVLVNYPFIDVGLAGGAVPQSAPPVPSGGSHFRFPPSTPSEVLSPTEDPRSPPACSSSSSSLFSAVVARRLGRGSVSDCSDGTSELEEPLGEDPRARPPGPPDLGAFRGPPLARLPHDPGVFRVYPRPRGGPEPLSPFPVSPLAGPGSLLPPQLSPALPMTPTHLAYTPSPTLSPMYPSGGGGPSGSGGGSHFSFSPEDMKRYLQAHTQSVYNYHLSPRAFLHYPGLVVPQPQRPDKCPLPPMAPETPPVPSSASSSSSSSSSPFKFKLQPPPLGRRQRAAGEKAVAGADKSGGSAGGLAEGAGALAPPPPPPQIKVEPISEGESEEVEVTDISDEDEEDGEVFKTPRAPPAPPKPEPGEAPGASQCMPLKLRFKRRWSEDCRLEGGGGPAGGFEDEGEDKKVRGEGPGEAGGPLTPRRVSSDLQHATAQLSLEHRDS
The method, boiled down:
(§1)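 In yeast, human transcription factors were expressed with a GST fusion, then pulled down on glutathione beads and given DNA barcodes. Pooled with a tag-only sample, they were exposed to 200 nmole of a 16-mer random double-stranded DNA library (Tris/NaCl/DTT/glycerol buffer, room temperature, 30 min), washed, crosslinked with 0.1% formaldehyde, proximity-ligated using BsaI/T4 ligase for 1 h at 37 °C, PCR-amplified and read on an Illumina NextSeq500. Each hexamer's frequency of reads for a factor, divided by the matching frequency for the tag-only sample, gives the binding signal.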

The target of a further assay is T2, ETV3L (Homo sapiens, UniProt Q6ZN32 1-361).
T2 sequence: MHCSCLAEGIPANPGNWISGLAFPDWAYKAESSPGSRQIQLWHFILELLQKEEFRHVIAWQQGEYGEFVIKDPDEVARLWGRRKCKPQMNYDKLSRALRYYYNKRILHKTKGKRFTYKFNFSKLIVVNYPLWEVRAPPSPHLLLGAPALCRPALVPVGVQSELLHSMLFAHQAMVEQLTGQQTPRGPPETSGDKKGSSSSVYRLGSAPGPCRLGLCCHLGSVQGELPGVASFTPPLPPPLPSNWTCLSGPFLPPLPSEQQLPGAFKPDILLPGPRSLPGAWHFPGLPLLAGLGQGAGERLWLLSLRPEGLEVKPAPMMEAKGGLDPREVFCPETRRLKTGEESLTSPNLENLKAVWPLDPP
The method, boiled down:
as §1

In a further assay the target is T3, ETS2 (Homo sapiens, UniProt P15036 1-469).
T3 sequence: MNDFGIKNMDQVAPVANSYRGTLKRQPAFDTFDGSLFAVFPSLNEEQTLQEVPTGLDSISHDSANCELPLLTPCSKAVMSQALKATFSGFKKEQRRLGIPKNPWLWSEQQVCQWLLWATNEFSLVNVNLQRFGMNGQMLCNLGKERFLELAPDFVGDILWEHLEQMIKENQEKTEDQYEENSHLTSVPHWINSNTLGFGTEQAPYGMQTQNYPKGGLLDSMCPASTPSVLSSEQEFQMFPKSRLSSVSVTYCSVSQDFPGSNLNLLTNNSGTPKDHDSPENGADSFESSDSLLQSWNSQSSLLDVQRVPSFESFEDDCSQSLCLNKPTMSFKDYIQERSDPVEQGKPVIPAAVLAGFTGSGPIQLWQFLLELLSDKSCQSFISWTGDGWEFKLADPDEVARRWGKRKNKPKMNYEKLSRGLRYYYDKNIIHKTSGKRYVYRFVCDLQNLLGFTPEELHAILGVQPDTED
A digest of the protocol:
as §1

Another assay concerns the target T4, SPDEF (Homo sapiens, UniProt O95238 1-335).
T4 sequence: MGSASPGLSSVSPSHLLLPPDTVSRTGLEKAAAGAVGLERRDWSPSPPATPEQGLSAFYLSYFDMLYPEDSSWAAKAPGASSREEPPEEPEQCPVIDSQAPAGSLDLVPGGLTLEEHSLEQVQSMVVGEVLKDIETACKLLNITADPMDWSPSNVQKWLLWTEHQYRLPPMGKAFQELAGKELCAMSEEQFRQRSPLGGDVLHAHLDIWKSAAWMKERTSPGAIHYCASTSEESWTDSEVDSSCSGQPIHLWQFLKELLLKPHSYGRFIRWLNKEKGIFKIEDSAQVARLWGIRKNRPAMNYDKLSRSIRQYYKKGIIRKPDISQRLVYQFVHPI
The method, boiled down:
as §1

For the next assay, the target named is T5, ETV7 (Homo sapiens, UniProt Q9Y603 1-341).
T5 sequence: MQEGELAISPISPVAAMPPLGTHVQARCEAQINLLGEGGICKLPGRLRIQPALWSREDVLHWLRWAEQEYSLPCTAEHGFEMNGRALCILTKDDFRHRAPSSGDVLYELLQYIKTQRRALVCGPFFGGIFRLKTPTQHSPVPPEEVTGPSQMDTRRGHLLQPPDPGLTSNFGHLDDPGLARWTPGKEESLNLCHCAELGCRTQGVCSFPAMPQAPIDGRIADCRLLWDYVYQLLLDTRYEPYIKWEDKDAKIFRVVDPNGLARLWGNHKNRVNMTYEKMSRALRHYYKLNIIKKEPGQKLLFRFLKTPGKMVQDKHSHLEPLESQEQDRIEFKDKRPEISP
A digest of the protocol:
as §1

A further assay deals with T6, ELF5 (Homo sapiens, UniProt Q9UKW6-2 1-255).
T6 sequence: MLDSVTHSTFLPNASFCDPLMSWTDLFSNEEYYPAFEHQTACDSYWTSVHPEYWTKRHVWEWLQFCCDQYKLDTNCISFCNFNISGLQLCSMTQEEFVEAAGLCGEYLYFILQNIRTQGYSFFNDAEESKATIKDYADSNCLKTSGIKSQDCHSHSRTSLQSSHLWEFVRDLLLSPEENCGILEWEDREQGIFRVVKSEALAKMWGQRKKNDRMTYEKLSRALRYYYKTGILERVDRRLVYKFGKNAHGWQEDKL
A digest of the protocol:
as §1

The next assay addresses T7, ETV3 (Homo sapiens, UniProt P41162-2 1-143).
T7 sequence: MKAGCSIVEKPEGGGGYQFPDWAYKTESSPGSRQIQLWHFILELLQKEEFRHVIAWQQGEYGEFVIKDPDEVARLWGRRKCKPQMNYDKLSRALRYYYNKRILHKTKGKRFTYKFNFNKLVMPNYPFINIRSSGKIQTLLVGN
The method, boiled down:
as §1

The next assay concerns the target ETV6 (Homo sapiens, UniProt P41212 1-452). The method, boiled down:
as §1

ETV6, sequence (P41212 whole entry): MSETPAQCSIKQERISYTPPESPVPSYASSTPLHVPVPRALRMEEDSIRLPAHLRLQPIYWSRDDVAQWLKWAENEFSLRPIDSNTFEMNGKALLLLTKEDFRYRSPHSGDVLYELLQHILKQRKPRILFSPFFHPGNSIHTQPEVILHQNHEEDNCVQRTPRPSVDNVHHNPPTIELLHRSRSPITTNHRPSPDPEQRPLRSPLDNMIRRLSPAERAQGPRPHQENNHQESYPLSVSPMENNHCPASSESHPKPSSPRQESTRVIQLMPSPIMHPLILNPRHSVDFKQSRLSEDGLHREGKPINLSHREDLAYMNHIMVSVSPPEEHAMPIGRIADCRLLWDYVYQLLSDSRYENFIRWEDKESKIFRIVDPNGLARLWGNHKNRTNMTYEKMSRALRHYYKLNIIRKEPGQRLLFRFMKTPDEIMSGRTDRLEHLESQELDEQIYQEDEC

As for ATCATG, the binding signal with ERF was 1.19 fold enrichment (6-mer frequency, TF over GST control); with ETV3L it was 1.08 fold enrichment (6-mer frequency, TF over GST control); with ETS2, 1.14 fold enrichment (6-mer frequency, TF over GST control); with SPDEF, 1.07 fold enrichment (6-mer frequency, TF over GST control); with ETV7, 1.13 fold enrichment (6-mer frequency, TF over GST control); in the assay with ELF5, 1.11 fold enrichment (6-mer frequency, TF over GST control). Further, the binding signal in the assay with ETV3 is 1.19 fold enrichment (6-mer frequency, TF over GST control); with ETV6, 1.08 fold enrichment (6-mer frequency, TF over GST control).
CTTGAA: the binding signal in the assay with ERF is 1.2 fold enrichment (6-mer frequency, TF over GST control); with ETV3L, 1.11 fold enrichment (6-mer frequency, TF over GST control); with ETS2 it was 1.16 fold enrichment (6-mer frequency, TF over GST control); in the assay with SPDEF it was 1.13 fold enrichment (6-mer frequency, TF over GST control); with ETV7, 1.08 fold enrichment (6-mer frequency, TF over GST control); in the assay with ELF5 it was 1.15 fold enrichment (6-mer frequency, TF over GST control). For the same sequence, the binding signal was 1.16 fold enrichment (6-mer frequency, TF over GST control) with ETV3 and 1.07 fold enrichment (6-mer frequency, TF over GST control) with ETV6.
In the case of ACTAAG, the binding signal with ERF was 1.04 fold enrichment (6-mer frequency, TF over GST control); with ETV3L it was 1.12 fold enrichment (6-mer frequency, TF over GST control); with ETS2, 1.11 fold enrichment (6-mer frequency, TF over GST control); with SPDEF, 1.16 fold enrichment (6-mer frequency, TF over GST control); with ETV7, 1.14 fold enrichment (6-mer frequency, TF over GST control); in the assay with ELF5, 1.12 fold enrichment (6-mer frequency, TF over GST control). Also, the binding signal with ETV3 is 1.09 fold enrichment (6-mer frequency, TF over GST control); with ETV6, 1.2 fold enrichment (6-mer frequency, TF over GST control).
Turning to CATTTC, the binding signal is 1.72 fold enrichment (6-mer frequency, TF over GST control) with ERF; 1.81 fold enrichment (6-mer frequency, TF over GST control) in the assay with ETV3L; 1.87 fold enrichment (6-mer frequency, TF over GST control) in the assay with ETS2; 1.75 fold enrichment (6-mer frequency, TF over GST control) with SPDEF; 1.68 fold enrichment (6-mer frequency, TF over GST control) with ETV7; 2.15 fold enrichment (6-mer frequency, TF over GST control) in the assay with ELF5. For the same sequence, the binding signal with ETV3 was 1.87 fold enrichment (6-mer frequency, TF over GST control); with ETV6, 2.02 fold enrichment (6-mer frequency, TF over GST control).
Regarding TGTACG, the binding signal with ERF is 1.14 fold enrichment (6-mer frequency, TF over GST control); in the assay with ETV3L, 1.2 fold enrichment (6-mer frequency, TF over GST control); with ETS2 it was 1.17 fold enrichment (6-mer frequency, TF over GST control); with SPDEF it was 1.29 fold enrichment (6-mer frequency, TF over GST control); in the assay with ETV7 it was 1.09 fold enrichment (6-mer frequency, TF over GST control); in the assay with ELF5 it was 1.14 fold enrichment (6-mer frequency, TF over GST control). Moreover, the binding signal with ETV3 was 1.1 fold enrichment (6-mer frequency, TF over GST control); with ETV6, 1.18 fold enrichment (6-mer frequency, TF over GST control).
With GTAACT, the binding signal with ERF is 1.22 fold enrichment (6-mer frequency, TF over GST control); with ETV3L, 1.28 fold enrichment (6-mer frequency, TF over GST control); in the assay with ETS2, 1.25 fold enrichment (6-mer frequency, TF over GST control); with SPDEF, 1.2 fold enrichment (6-mer frequency, TF over GST control); in the assay with ETV7, 1.12 fold enrichment (6-mer frequency, TF over GST control); in the assay with ELF5, 1.24 fold enrichment (6-mer frequency, TF over GST control). Further, the binding signal is 1.25 fold enrichment (6-mer frequency, TF over GST control) in the assay with ETV3 and 1.25 fold enrichment (6-mer frequency, TF over GST control) in the assay with ETV6.
Regarding TGTTAC, the binding signal in the assay with ERF was 1.3 fold enrichment (6-mer frequency, TF over GST control); with ETV3L it was 1.41 fold enrichment (6-mer frequency, TF over GST control); with ETS2 it was 1.39 fold enrichment (6-mer frequency, TF over GST control); with SPDEF it was 1.54 fold enrichment (6-mer frequency, TF over GST control); in the assay with ETV7, 1.42 fold enrichment (6-mer frequency, TF over GST control); with ELF5, 1.43 fold enrichment (6-mer frequency, TF over GST control). Also, the binding signal was 1.44 fold enrichment (6-mer frequency, TF over GST control) with ETV3 and 1.31 fold enrichment (6-mer frequency, TF over GST control) with ETV6.
